An excerpt weighted towards active compounds, which were near 7.3% of everything screened.
ELG1 genotox = induces genotoxicity in HEK293T cells with luciferase-tagged ELG1 | hit rate 1.3% among 330,000 | HEK293T ELG1-luciferase reporter, luminescence, 16 h | Potency, µM (top dose mostly 46 µM), usual class: activators; further: nearly all actives have a fitted effect of over 60% in size
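Genotoxic stress is detected as increased luminescence from luciferase-tagged ELG1 in HEK293T cells, measured with ONE-Glo after a 16 hr treatment at 37 °C.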
SMN2 splice up = SMN2 splice variant enhancement; HEK293 SMN2-luciferase splicing reporter, luminescence, 30-36 h; Potency, µM (top dose mostly 46.1 µM), usual class: activators; hit rate 2.8% among 210,000; AID 1458; further: nearly all actives have a fitted effect of over 55% in size
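HEK293 cells carry an SMN2 […]–luciferase reporter in which exon 7 inclusion puts luciferase in frame. Cells were plated 10-12 h before compound addition, then incubated 30-36 h at 37C. ONE-Glo luminescence was read; sodium butyrate at 4.5 mM final served as control.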
FLuc counter = counter-screen for miR-21 project: firefly luciferase inhibitors or activators. P08659. purified FLuc, Km substrates, luminescence inhibition. Potency, µM (titrated, usually from 57.5 µM), usual class: inhibitors. hit rate 6.9% among 360,000; further: nearly all actives have a fitted effect of over 55% in size
Target sequence (P08659 whole entry, looked up): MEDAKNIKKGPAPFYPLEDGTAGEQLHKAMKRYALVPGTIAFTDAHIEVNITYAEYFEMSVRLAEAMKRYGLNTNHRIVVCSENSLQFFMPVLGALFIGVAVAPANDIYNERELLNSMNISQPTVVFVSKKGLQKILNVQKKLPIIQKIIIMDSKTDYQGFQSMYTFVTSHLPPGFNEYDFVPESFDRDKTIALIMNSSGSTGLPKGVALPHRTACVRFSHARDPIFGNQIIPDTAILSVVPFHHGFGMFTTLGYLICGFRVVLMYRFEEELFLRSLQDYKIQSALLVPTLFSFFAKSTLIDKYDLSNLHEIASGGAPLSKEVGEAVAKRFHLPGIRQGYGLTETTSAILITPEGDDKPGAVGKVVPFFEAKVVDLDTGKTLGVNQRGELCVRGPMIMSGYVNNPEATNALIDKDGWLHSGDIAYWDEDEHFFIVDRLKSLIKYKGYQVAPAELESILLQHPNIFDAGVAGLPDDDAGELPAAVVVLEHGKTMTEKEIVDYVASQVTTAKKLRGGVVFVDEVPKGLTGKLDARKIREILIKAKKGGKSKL
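Biochemical qHTS of compounds, final roughly 60 µM downward over six points, against 10 nM purified firefly luciferase using Km concentrations of substrates (10 uM D-luciferin, 10 uM ATP) in Tris acetate pH 7.5 buffer; luminescence output.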
NPC1 promoter act = activators of NPC1 promoter. Huh7 NPC1 promoter luciferase reporter, 24 h. Potency, µM (titrated, usually from 9.22 µM), usual class: activators. hit rate 2.4% among 320,000. AID 485313; further: nearly all actives have a fitted effect of over 60% in size
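Luminescence read-out of NPC1 promoter-driven luciferase in stably transfected Huh7 cells; compounds delivered in DMSO and left 24 h at 37C, 5% CO2, qHTS titration format.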
Rab9 prom act = Rab9 promoter activation | Huh7 Rab9 promoter-luciferase reporter, luminescence, 24 h | Potency, µM (top dose mostly 9.22 µM), hits mostly activators | hit rate 2.8% among 320,000 | AID 485297; further: nearly all actives have a fitted effect of over 60% in size
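Huh7 cells stably carrying Rab9 promoter–luciferase reporter, plated 1500 cells/well, compound added after 2 h and incubated 24 h at 37 °C; luciferase luminescence then read after 10 min with detection reagent.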
KinaseGlo FLuc = counter-screen: inhibitors of Kinase-Glo firefly luciferase; Q27757; Kinase-Glo luciferase, ATP luminescence, 8 min; Potency, µM (highest dose often 38.3 µM), hits mostly inhibitors; hit rate 0.28% among 200,000; further: nearly all actives have a fitted effect of over 60% in size
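Compound is pinned into ATP-containing buffer (10 uM ATP, imidazole pH 7.2, 7 mM MgCl2). Kinase-Glo luciferase reagent is then added. Light output is recorded following an 8-min room-temperature incubation.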
Large screens that a line does not name were inactive. The call rests on the fitted dose curve; in most records, active means well fitted curve in the direction sought with a large enough effect; inconclusive means small, poorly fitted or top-dose-only effect, or another doubt; inactive means no such curve, though single readings can be large; an effect the other way counts as inactive or inconclusive.

CCc1ccc(-c2cc(C(=O)NCc3ccccn3)c3ccccc3n2)cc1	FLuc counter 0.849µM, KinaseGlo FLuc inconclusive
Cc1ccc(C(=O)Nc2cccc(C(=O)N/N=C/c3ccc(F)cc3)c2)cc1	FLuc counter 2.4µM, NPC1 promoter act 2.2µM, Rab9 prom act 1.4µM (no result: SMN2 splice up, KinaseGlo FLuc)
Cc1ccc(OCC(=O)Oc2c(C)cccc2C)cc1C	none (no result: SMN2 splice up, KinaseGlo FLuc)
CCOC(=O)CSc1nc2ccc(N)cc2s1	FLuc counter 19µM
CCN(CC)S(=O)(=O)c1cc(NC(=O)CNc2cccc(S(=O)(=O)N3CCOCC3)c2)ccc1C	ELG1 genotox 5.17µM (no result: SMN2 splice up, KinaseGlo FLuc)
Cc1ccccc1NC(=O)Cc1c(O)c2ccccc2[nH]c1=O	none
NC1=NC(=Nc2ccc(Br)cc2)c2ccccc21	ELG1 genotox inconclusive, FLuc counter 8.49µM
CS(=O)(=O)c1cccc(C(=O)Nc2cccc(-c3nc4ccccc4[nH]3)c2)c1	FLuc counter 12µM (no result: SMN2 splice up, KinaseGlo FLuc)
N#CC1(c2ccc(NC(=O)c3ccccc3F)cc2)CCCC1	ELG1 genotox 1.84µM, SMN2 splice up 2.82µM, FLuc counter 1.9µM, NPC1 promoter act 0.631µM, Rab9 prom act 0.794µM
CN1CCN(NC(=O)c2cc(-c3ccc(Br)s3)nc3ccccc23)CC1	FLuc counter inconclusive (no result: SMN2 splice up, KinaseGlo FLuc)
Cc1cccc2cc(CN(Cc3ccco3)C(=O)Nc3cccc(C#N)c3)c(Cl)nc12	none
N#CCC(=O)Nc1nc(-c2ccc3c(c2)OCCO3)cs1	ELG1 genotox inconclusive, SMN2 splice up 13µM, FLuc counter 7.6µM, NPC1 promoter act inconclusive, Rab9 prom act 3.5µM
COc1ccc(C(=O)Nc2ccc(NC(C)=O)cc2)cc1S(=O)(=O)N1CCCC1	none (no result: SMN2 splice up, KinaseGlo FLuc)
O=C(N/N=C/c1ccoc1)c1ccc(Br)cc1	FLuc counter 15µM (no result: SMN2 splice up, KinaseGlo FLuc)
O=C1CCC(=O)N1c1ccc(-c2nc3sc4c(c3c(=O)o2)CCC4)cc1	FLuc counter 21.3µM (no result: SMN2 splice up, KinaseGlo FLuc)
CCCC(CCC)C(=O)Nc1cccc(-c2cn3cccnc3n2)c1	none (no result: ELG1 genotox, SMN2 splice up, NPC1 promoter act, Rab9 prom act, KinaseGlo FLuc)
O=C(NCc1ccco1)c1cccc(-c2nnc(-c3ccccc3)o2)c1	FLuc counter inconclusive
Cc1ccc(-c2nc3sc4c(c3c(=O)n2N)CC(C)(C)OC4)cc1	none
O=C(c1ccco1)N1CCN(C(=O)c2cc(-c3ccccn3)nc3ccc(Cl)cc23)CC1	FLuc counter 19µM
COc1ccc(CCNC(=O)c2cc(Nc3cc(C)cc(C)c3)nc3ccccc23)cc1OC	FLuc counter 6.01µM (no result: ELG1 genotox, NPC1 promoter act, Rab9 prom act, KinaseGlo FLuc)
CC1=NN(C(N)=S)C(=O)C1N=Nc1ccccc1O (stereo not drawn)	none (no result: SMN2 splice up, KinaseGlo FLuc)
Cc1cccc(NC(=O)c2cccc(OC(=S)N3CCOCC3)c2)c1	FLuc counter inconclusive (no result: SMN2 splice up, KinaseGlo FLuc)
Cc1ccc(-n2c(C)cc(C(=O)COc3cccnc3[N+](=O)[O-])c2C)cc1	ELG1 genotox inconclusive, FLuc counter 16.9µM
CCOc1ccc(-c2cc(CCCC(=O)NCc3ccco3)no2)cc1	FLuc counter 3.4µM
Cc1cc(=O)[nH]c2nnc(SCC(=O)Nc3cc(C(F)(F)F)ccc3Cl)n12	none (no result: ELG1 genotox, SMN2 splice up, NPC1 promoter act, Rab9 prom act, KinaseGlo FLuc)
COc1ccc(C(=O)Nc2ccc(C3(C#N)CCCC3)cc2)cc1	FLuc counter 4.78µM
Cc1ccc2nc(N/N=C\c3ccc([N+](=O)[O-])o3)nc(-c3ccccc3)c2c1	FLuc counter 7.57µM
Cc1ccc(C(=O)Nc2ccc3c(c2)OCCO3)cc1	ELG1 genotox 0.58µM, FLuc counter 0.426µM, NPC1 promoter act 0.282µM, Rab9 prom act 0.316µM (no result: SMN2 splice up, KinaseGlo FLuc)
O=C(COC(=O)c1cnccn1)Nc1ccc2c(c1)OCO2	none
COc1cc(C)nc(NS(=O)(=O)c2ccccc2)n1	SMN2 splice up inconclusive
Nc1cc(C(=O)OCC(=O)N2CCOCC2)ccc1Cl	ELG1 genotox inconclusive, FLuc counter inconclusive, Rab9 prom act inconclusive (no result: SMN2 splice up, KinaseGlo FLuc)
CCCCN=C(C)c1c(O)c2ccccc2oc1=O	ELG1 genotox inconclusive, SMN2 splice up inconclusive, FLuc counter 19µM, NPC1 promoter act inconclusive, Rab9 prom act 4µM
CC(=O)c1ccc(/C=C/c2nc3ccccc3n2C)o1	ELG1 genotox 16µM, FLuc counter 5.4µM, NPC1 promoter act 1.3µM, Rab9 prom act 1µM (no result: SMN2 splice up, KinaseGlo FLuc)
O=C(CSCc1ccccc1)N1CCN(c2ccccc2)CC1	ELG1 genotox inconclusive, SMN2 splice up 13µM, FLuc counter 24µM, NPC1 promoter act inconclusive, Rab9 prom act inconclusive
CC(=O)N(CCC(c1ccco1)C(C)C)Cc1ccc(OC(C)C)cc1 (stereo not drawn)	none (no result: SMN2 splice up, KinaseGlo FLuc)
O=C(O)c1cccc(NC(=O)c2ccc3c(c2)C(=O)N(CC2CCCO2)C3=O)c1 (stereo not drawn)	FLuc counter 0.477µM
Cc1c(C(=O)NCC2CCCO2)oc2ccc(Br)cc12 (stereo not drawn)	ELG1 genotox 23.1µM, FLuc counter inconclusive, Rab9 prom act inconclusive (no result: SMN2 splice up, KinaseGlo FLuc)
Cn1c(/C(C#N)=C/C2CC=CCC2)nc2ccccc21 (stereo not drawn)	ELG1 genotox inconclusive, FLuc counter inconclusive
CCc1noc(C)c1C(=O)NCCc1ccccc1	ELG1 genotox 16µM, FLuc counter inconclusive, NPC1 promoter act inconclusive, Rab9 prom act inconclusive (no result: SMN2 splice up, KinaseGlo FLuc)
COc1ccc(C(=O)COC(=O)CCC(=O)Nc2ccc(C(C)=O)cc2)cc1	ELG1 genotox inconclusive, FLuc counter inconclusive (no result: SMN2 splice up, KinaseGlo FLuc)
O=C(CCc1ccccc1)OCC(=O)c1ccc([N+](=O)[O-])cc1	none

Compound activity (PubChem)
